# Rows were chosen to be rich in hits. Some 1.1% of all compounds tested hit in one or more screens of this group.
# ASM inhibitor = blocks human secretory acid sphingomyelinase; actives 0.006% (n = 340,000); P17405; placental ASM, HMU-PC fluorogenic substrate, 60 min; Potency, µM (top dose mostly 57.5 µM), without a hit: top-dose activity change, negative = inhibition, actives largely listed as inhibitors; further: potency means the concentration at half of the fitted maximal effect
#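 HMU-PC0 cleavage (9 uM final) by human placental ASM, 60 min at 37 °C following 10 min compound exposure at RT; stopped at pH 10, fluorescence Ex 386/Em 447 nm.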
# RXFP1 ag = activates the human relaxin receptor RXFP1; Q9HBX9; HEK293T-RXFP1 cAMP TR-FRET, 30 min; response scale: percent of porcine relaxin response, buffer zero; Potency, µM (doses to about 57.5 µM), for the others: at the top dose activation, most hits filed as activators; actives 0.3% (n = 370,000); AID 2676; further: potency means the concentration at half of the fitted maximal effect; on the % scale 0 is the no-effect control and ±100 the full control effect; nearly all actives have a fitted effect of over 60% in size
# Target sequence (Q9HBX9 whole entry, looked up): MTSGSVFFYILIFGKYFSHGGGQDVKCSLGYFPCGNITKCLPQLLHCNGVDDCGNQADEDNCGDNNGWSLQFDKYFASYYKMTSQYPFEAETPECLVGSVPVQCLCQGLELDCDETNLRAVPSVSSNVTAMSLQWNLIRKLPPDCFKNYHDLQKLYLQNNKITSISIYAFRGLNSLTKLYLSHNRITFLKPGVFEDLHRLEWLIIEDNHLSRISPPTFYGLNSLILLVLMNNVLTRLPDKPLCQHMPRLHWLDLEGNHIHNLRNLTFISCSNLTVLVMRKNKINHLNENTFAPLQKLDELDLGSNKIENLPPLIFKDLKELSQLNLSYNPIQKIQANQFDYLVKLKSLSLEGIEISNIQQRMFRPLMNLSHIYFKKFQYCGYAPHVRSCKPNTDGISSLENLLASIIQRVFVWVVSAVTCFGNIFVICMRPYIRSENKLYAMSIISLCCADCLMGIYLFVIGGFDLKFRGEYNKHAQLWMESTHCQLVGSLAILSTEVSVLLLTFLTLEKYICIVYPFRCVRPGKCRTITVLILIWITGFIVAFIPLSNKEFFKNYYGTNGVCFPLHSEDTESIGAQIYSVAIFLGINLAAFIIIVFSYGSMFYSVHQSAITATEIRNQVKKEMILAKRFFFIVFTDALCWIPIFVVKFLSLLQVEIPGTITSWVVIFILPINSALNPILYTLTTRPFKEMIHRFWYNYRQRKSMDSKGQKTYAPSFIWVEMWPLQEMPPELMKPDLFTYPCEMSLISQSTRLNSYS
#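 cAMP rise read by TR-FRET after 30 min, 37C compound exposure (up to 58 uM) in RXFP1-transfected HEK293 cells with Ro 20174 present. EC50 from Hill-equation fits, with 29 nM porcine relaxin as 100% and buffer as basal.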
# gsp antag = antagonizes gsp, the McCune-Albright syndrome mutation. Potency, µM (titrated, usually from 76.9 µM), inactives show at the top dose activity change, negative = inhibition, hits mostly inhibitors. gsp-mutant cells, cAMP HTRF, 30 min. actives 0.4% (n = 340,000). AID 624288; calls by dose curve; cell line not stated here;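 further: intracellular cAMP measured with PDE inhibitor Ro 20-1724 present during compound exposure; potency means the concentration at half of the fitted maximal effect; on the % scale 0 is the no-effect control and ±100 the full control effect; nearly all actives have a fitted effect of over 65% in size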
#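 HTRF cAMP read-out (cAMP-d2 plus anti-cAMP antibody-K in lysis buffer, 30 min RT). Before lysis, cells are exposed to compounds with […] for 30 min at 37C in DPBS containing Ca/Mg, BSA and Tween 20.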
# a7 integrin act = activates integrin-mediated alleviation for muscular dystrophy; Potency, µM (titrated, usually from 38.3 µM), inactives show at the top dose activation, actives largely listed as activators; actives 0.064% (n = 350,000); alpha7betagal myoblasts, beta-gal FDG fluorescence, 48 h;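 further: potency means the concentration at half of the fitted maximal effect; 100% = response of the positive control SU9516; nearly all actives have a fitted effect of over 60% in size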
#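 alpha7betagal+/- myoblasts (passage 13, 250/well) treated 48 h at 37C with compounds at 1:260 dilution of DMSO stock. Lysed, then beta-galactosidase activity read as FDG fluorescence (ex 480/em 540) after 30 min, with pre-read for autofluorescence.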
# RXFP1 antag = blocks the human relaxin receptor RXFP1; Q9HBX9; HEK293-RXFP1, relaxin-stimulated cAMP HTRF, 30 min; hits give low values; activity change, negative = inhibition, % at 57.5 µM; actives 0.59% (n = 350,000);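 active means activity change of -60% or lower, but not beyond a set lower limit; inconclusive means change between -60% and -40%, or beyond the set limit; inactive means change above -40%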; further: on the % scale 0 is the no-effect control and ±100 the full control effect
# gsp ag = activates gsp, the McCune-Albright syndrome mutation; gsp mutant cells, cAMP HTRF, 30 min; Potency, µM (series often up to 76.9 µM), for the others: at the highest dose activation (cAMP increase), usual class: activators; actives 0.13% (n = 340,000); active means well fitted activation curve with a large enough effect; inconclusive means small, poorly fitted or top-dose-only effect, or another doubt; inactive means no such curve, though single readings can be large or run the other way; cell line not stated here;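 further: phosphodiesterase inhibitor Ro 20-1724 added with compounds to block cAMP breakdown; potency means the concentration at half of the fitted maximal effect; nearly all actives have a fitted effect of over 60% in size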
#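 Cells in DMEM/10% FBS with G418 were pretreated with compounds in DMSO plus […] (300 uM stock) for 30 min at 37C. cAMP was measured by HTRF (cAMP-d2 plus anti-cAMP antibody-K) after 30 min at room temperature.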
# * hit, by the source's call; ? = inconclusive; . = no result given; [ ] = another dose, or the depositor's remark. Unless noted, the call rests on the fitted dose curve; in most records, active means well fitted curve in the direction sought with a large enough effect; inconclusive means small, poorly fitted or top-dose-only effect, or another doubt; inactive means no such curve, though single readings can be large; an effect the other way counts as inactive or inconclusive.
SMILES,ASM inhibitor,RXFP1 ag,gsp antag,a7 integrin act,RXFP1 antag,gsp ag
COc1cc(-c2cc(OC)c3c(C)oc(C)c3c(=O)c2)ccc1OC(=O)c1ccccc1Cl,.,3%,.,.,?,.
Cc1nc2ccccc2c(N)c1C(=O)/C=C/c1ccccc1,-2%,-1%,3%,-50%,-83*,?
Cc1cc(C)n2c(SCC(=O)Nc3cc(C)on3)nnc2n1,0%,27%,10%,7%,-1,22µM*
COc1cccc(CNC(=O)C2CCN(Cc3cc4ccccc4n3Cc3ccc(C)cc3)CC2)c1,.,1%,.,.,1,.
O=C(CCCn1c(=S)[nH]c2ccsc2c1=O)NCc1ccco1,-2%,7%,-11%,9%,-78*,15%
Nc1nnnn1-c1ccccc1,.,.,.,.,-74*,.
Nc1nc(SCC(=O)Nc2cc(Cl)ccc2Cl)n[nH]1,0%,.,0%,29%,-4,-16%
COc1ccccc1OCC(=O)N/N=C1/C=C(C)CC1,4%,0%,16%,10µM*,7,-1%[15.4 µM]
CC(=O)/C=C1/C(=O)Nc2ccccc21,-5%,-1%,-27%,-4%,-73*,-5%
COc1ccc(-c2n[nH]c3c2C(c2ccc(Cl)cc2Cl)NC3=O)cc1 (centres undefined),.,-1%,.,.,.,.
CCS(=O)(=O)N1CCCC(C(=O)c2ccc(OC)cc2C)C1 (centres undefined),-4%,-2%,-22%,11µM*,-7,15%[15.4 µM]
O=[N+]([O-])c1ccc(Cl)cc1N/N=C/c1ccncc1,-11%,1%,-2%,5.6µM*,5,-29%
COc1ccc(C(=O)/C(=C\c2ccco2)N2C=CC=CC2=C(C#N)C#N)cc1,-5%,2%,18%,-55%,-75*,-4%[15.4 µM]
CCN(CC)CCCNC(=S)N1CCN(c2nc(-c3ccccc3)cs2)CC1,-1%,1%,14%,-13%,-8,6%
CCN(CC(=O)Nc1ccccc1OC)C(=O)/C=C/c1cccs1,-3%,1%,-5%,-21%,-69*,9%[15.4 µM]
COC(=O)c1c(Oc2ccc(Br)cc2)nnc(-c2ccccc2)c1-c1ccccc1,.,0%,.,.,-6,.
COc1ccc(CN(C)CC(O)COc2ccc(C(=O)c3ccccc3)cc2)c(OC)c1OC (centres undefined),0%,2%,-1%,-69%,-20,?
CCN1CCN(c2cc3c(cc2F)c(=O)c(S(=O)(=O)c2ccc(OC)cc2)cn3CC)CC1,.,2%,.,.,-21,.
COc1ccc(CNC(C)C(=O)Nc2ccc3ccccc3c2)cc1OC (centres undefined),3%,1%,11µM*,11%,-11,-2%[15.4 µM]
CCOCCCNC(=S)N1CCN(c2nc(-c3ccccc3)cs2)CC1,-6%,2%,50µM*,0%,0,-59%
CC(=O)c1ccc(N2CCN(C(=O)CCC(=O)Nc3ccc4nc(N5CCN(C)CC5)cc(C)c4c3)CC2)cc1,211%,4%,-12%,-43%,6,21%
Cc1cc(NC(=O)CSc2nc3ccccc3n2CCC#N)no1,9%,0%,10µM*,-11%,-5,-6%[15.4 µM]
Cc1cccc2sc(N(CCCN(C)C)C(=O)CN3C(=O)c4ccccc4C3=O)nc12,-1%,0%,7%,8%,-5,28%
CSCC[C@H](NC(=O)c1cccc(S(=O)(=O)N2CCN(C)CC2)c1)c1nc2ccccc2[nH]1,3%,.,1%,0%,-6,?
CCOc1ccc(NC(=O)C(=O)NCC(c2cccnc2)N2CCc3ccccc32)cc1 (centres undefined),.,1%,.,.,-64*,.
SMILES,ASM inhibitor,RXFP1 ag,gsp antag,a7 integrin act,RXFP1 antag,gsp ag
NC(=O)CC(NC(=O)Cc1cccc2ccccc12)c1ccc(N2CCCCCCC2)c([N+](=O)[O-])c1 (centres undefined),-18%,-1%,50µM*,-8%,.,-5%
N#C/C(=C\c1cccc(Oc2ccccc2)c1)C(=O)N1CCOCC1,-1%,0%,1%,0%,-102*,12%[15.4 µM]
COc1cc(-c2cc(OC)c3c(C)oc(C)c3c(=O)c2)ccc1OC(=O)c1ccccc1F,.,1%,.,.,-68*,.
O=C(CC(=O)c1cc(Cl)ccc1O)c1ccccc1,-18%,1%,?,-53%,-20,26%
O=C1S/C(=C/c2ccc(N3CCOCC3)o2)C(=O)N1Cc1ccc(F)cc1,-2%,1%,19%,8%,-6,1%
C[C@@H](c1ncncc1F)C(O)(Cn1cncn1)c1ccc(F)cc1F (some centres undefined),.,.,.,.,-2,.
CC(Oc1cccnc1[N+](=O)[O-])C(=O)Nc1cccc(Cl)c1 (centres undefined),-1%,2%,-21%,4%,-97*,-4%
Nc1ccn([C@@H]2O[C@H](CO)[C@@H](O)C2(F)F)c(=O)n1,.,.,.,.,-8,.
Cc1ccc(C(=O)N(Cc2ccco2)Cc2sccc2C)cc1,.,0%,.,.,-98*,.
CN(C)c1ccc(N/C=C/C(=O)C(C)(C)C)cc1,2%,-10%,35µM*,-50%,?,-3%
COc1cc(NC(=O)CCc2c(C)nc3c(-c4ccc(F)cc4)c(C)nn3c2C)cc(OC)c1OC,.,0%,.,.,.,.
CC(=O)OCCCN1c2ccccc2Nc2nnc(-c3ccccc3)cc21,-2%,0%,40µM*,1%,-4,-11%
CC(=O)Nc1ccc(C(=O)Nc2cccc(S(=O)(=O)N(C)c3ccccc3)c2)cc1,-8%,1%,-18%,24%,-7,13%
COc1ccc(C(=O)NCC(=O)n2nc(C)cc2C)cc1OC,0%,0%,9%,-16%,-4,10µM*
CCn1c(=NC(=O)C2COc3ccccc3O2)sc2c(OC)ccc(OC)c21 (centres undefined),-6%,8%,-2%,7%,5,20%
CC(C)(C)c1ccc(C(=O)Nc2ccc(C(=O)N3CCOCC3)cc2)cc1,0%,6%,5%,-14%,-76*,-16%
Cc1ccc(C(=O)Nc2c(C(=O)Nc3ccc(C)c(C)c3)sc3nc(C)cc(C)c23)cc1,.,12%,.,.,-12,.
Cc1ccc(N2CCN(C(=O)C3CCCN(c4ncnc5c4nc4n5CCCCC4)C3)CC2)c(C)c1 (centres undefined),-8%,0%,4%,23%,7,-51%
Cc1ccc(CN2CC(C(=O)Nc3ccncc3)CC2=O)cc1 (centres undefined),5%,2%,5%,14%,-5,?
CCC(O)CNc1nc(-n2nc(C)cc2C)nc2sc3c(c12)CCCC3 (centres undefined),.,5%,.,.,.,.
